Source: PubChem
Shown are actives, neighbours in structure and some others; about 2.8% of the full set was active somewhere.
HIF-2a block = blocks HIF-2a reporter activity; 786-0 RCC cells HIF-2a reporter, luciferase luminescence, overnight; 360,000 compounds, 0.72% hits; inhibition, % at 18.8 µM; AID 624352;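 active means inhibition of the luminescence signal of 40% or more relative to plate controls, in a single-dose primary screen at 18.75 µM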
CF NFkB inh = cystic fibrosis NF-kB activation inhibition; KKLEB NF-kB-GFP reporter, PAF-induced, GFP fluorescence overnight; inhibition, % at 5 µM; 360,000 compounds, 0.86% hits; AID 588850;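 active means at least 50% inhibition at 5 µM, scaled per plate between neutral and stimulator controls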;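 further: PAF is a Pseudomonas aeruginosa culture filtrate used as stimulus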
Peg3 prom inh = inhibitors of Peg3 promoter; HeLa PEG-Prom luciferase reporter, luminescence, overnight; inhibition, % at 20 µM; AID 588405; 360,000 compounds, 1.7% hits;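 active means inhibition of at least 50% at 20 µM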
Shn3 3UTR inh = Schnurri-3 reporter inhibition in Clone20 osteoblasts; Clone20 osteoblast Shn3 3'UTR firefly luciferase, 24 h; inhibition, % at 12.5 µM; 360,000 compounds, 0.52% hits; AID 588674;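 active means mean inhibition of at least 75% with every replicate also reaching 75%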
TRPM1 prom inh = reduces MITF-dependent TRPM1 promoter luciferase signal. SK-MEL-5 TRPM1 promoter luciferase, 24 h. inhibition, % at 12.5 µM. 330,000 compounds, 0.83% hits. AID 488899;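 active means mean inhibition across replicates of 60% or more, whatever share of single replicates reaches that level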
KKLEB tox = CF airway cell cytotoxicity counter-screen; 360,000 compounds, 0.36% hits; activity change (cytotoxicity), % at 5 µM; KKLEB CF airway cells viability, ATPlite luminescence, overnight; hits give low values; cells stimulated with P. aeruginosa culture filtrate;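 active means corrected activity change at or below -50% at 5 µM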
A number is an active result; i = inactive; ? = inconclusive; nt = not tested or not shown.

SMILES	HIF-2a block	CF NFkB inh	Peg3 prom inh	Shn3 3UTR inh	TRPM1 prom inh	KKLEB tox
COc1cc(/C=C2\SC(=S)N(CCC(=O)N3CCN(C)CC3)C2=O)cc(OC)c1OC	i	i	i	i	i	i
COc1ccc(C(=O)Nc2cc([N+](=O)[O-])ccc2N2CCCC2)cc1	i	i	i	i	i	i
O=C(c1ccc(S(=O)(=O)Cc2ccccc2Cl)c([N+](=O)[O-])c1)N1CCN(c2ccccn2)CC1	i	i	i	i	74	i
O=C(NCC1(N2CCCCC2)CCCCC1)c1cccc(S(=O)(=O)Nc2ccc(F)cc2)c1	i	i	i	i	i	i
O=C(/C=C/c1ccc(O)cc1)c1ccc(NC2=C(N3CCCCC3)C(=O)c3ccccc3C2=O)cc1	i	55	i	i	i	i
CC(=O)ON=C1C=CC(=C(C#N)c2ccccc2)C=C1	i	80	i	i	nt	i
CNC(=O)C1Cc2ccccc2CN1S(=O)(=O)c1cccs1 (stereo not drawn)	i	i	51	i	i	i
O=C(Nc1ccc(N2CCCC2)cc1)c1ccc(Br)o1	i	i	i	i	i	i
CC[C@H](C)[C@@H](CN[C@H](C)CNC)NCCC(c1ccccc1)c1ccccc1	i	i	98	i	90	i
COc1cc(C(=O)NC2CCN(C)CC2)ccc1Nc1ncc2c(n1)N(C1CCCC1)CCC(=O)N2C(C)C	i	i	69.4	i	74.3	i
COC(=O)CS(=O)(=O)c1nnc([C@H](Cc2ccccc2)NC(=O)OC(C)(C)C)o1	45	66	104	96	79	i
COc1ccc(NC(=O)c2sc3ncnc(N4CCN(c5ccccn5)CC4)c3c2C)cc1Cl	i	i	i	88.3	i	i
Cc1ccc(CNC(=O)c2ccc([N+](=O)[O-])o2)cc1	i	i	i	i	i	i
CS(=O)(=O)N1CCC(C(=O)Nc2ccc(Cl)cc2Cl)CC1	i	i	i	i	nt	i
Cc1ccc(C(C)C)cc1OCC(=O)Nc1ccc(N2CCCCC2)cc1	i	i	i	i	i	i
Cc1ccc2c(c1C)NC(C)CC2C (stereo not drawn)	i	i	i	i	i	i
COc1cc(/C=C2/C(=O)ON=C2c2ccccc2)ccc1O	53.2	i	i	i	i	i
c1cc2c(cc1C1CCCCC1)c1c3n2CCCNC3CCC1 (stereo not drawn)	i	i	104	i	99	i
C/C(=N/NC(=O)c1cnccn1)c1ccncc1	i	i	i	i	i	i
CCc1cc2c(=O)n(-c3ccc(C)cc3)cnc2s1	i	i	i	i	i	i
O=C(CNC(=O)c1cccc(F)c1)N/N=C/c1ccc([N+](=O)[O-])s1	i	i	i	i	71	i
O=C(Nc1ccccc1-c1ccccc1)c1ccc(Cl)c([N+](=O)[O-])c1	i	i	94	i	i	i
O=C(N/N=C\c1ccc([N+](=O)[O-])s1)c1cncc(Br)c1	i	i	63	i	78	i
COc1ccc(Nc2nc(Nc3ccc(OC)cc3OC)nc(N3CCN(C)CC3)n2)c(OC)c1	i	i	i	i	i	i
O=[N+]([O-])c1ccc2c(c1)C(N1CCN(CCO)CC1)Cc1ccc(F)cc1S2 (stereo not drawn)	i	i	i	i	nt	i
SMILES	HIF-2a block	CF NFkB inh	Peg3 prom inh	Shn3 3UTR inh	TRPM1 prom inh	KKLEB tox
CCOC(=O)CC/C(=N\NC(N)=O)c1ccc(OC)c(Cl)c1	i	i	i	i	nt	i
CC(C)Nc1nc(Cl)nc(N(C#N)CN2C(=O)c3ccccc3C2=O)n1	i	i	95	i	i	i
C=CCc1cccc2cc(C(=O)Nc3ccc(F)cc3)c(=O)oc12	i	i	i	i	i	i
Cc1ccccc1S(=O)(=O)Cc1ccc(C(=O)N2CC(C)CC(C)C2)o1 (stereo not drawn)	i	i	i	i	i	i
Cc1ccc(-n2c(-c3ccccc3)c[n+]3c2CCc2ccccc2-3)c(C)c1	i	i	i	?	76	i
C=CCN(C(=O)c1csnn1)C(C(=O)NC1CCCC1)c1ccccc1F (stereo not drawn)	i	i	i	i	i	i
N#Cc1c(NC(=O)c2ccc([N+](=O)[O-])o2)sc2c1CCC2	i	i	i	i	i	i
CC1=CC(C)(C)N=C(Nc2nc(C)c3cc(C)cc(C)c3n2)N1	i	i	61.0	i	i	i
OC(CNC1CCCCC1)CON=C1CCSc2c(Cl)cccc21 (stereo not drawn)	i	i	95.6	i	nt	i
O=C(CNC1CCCC1)Nc1ccc(N2CCCCCC2)cc1	i	i	i	i	i	i
Nc1ccc(-c2nc3ccc(-c4nc5ccccc5o4)cc3[nH]2)cc1	i	i	73.2	i	i	-76.3
Cc1cc(S(=O)(=O)N2CCN=C2c2ccccc2)c(Cl)cc1Cl	i	i	i	i	i	i
Cc1ccc(/C(O)=C2/C(=O)C(=O)N(c3ccccn3)C2c2cccc([N+](=O)[O-])c2)cc1 (stereo not drawn)	i	i	i	i	i	i
CC1(C)CC(N2CCN(Cc3ccccc3)CC2)=CC(=[N+]2CCCCC2)C1	i	i	i	i	67	i
Cc1ccn2c(c1)nc(=S)n2C(=O)c1ccccc1	48	i	i	i	i	-51
CCOC(=O)C1CCN(C(=O)c2c(C)oc3c2C(=O)c2ccccc2C3=O)CC1	i	62	i	i	nt	i
COP(=O)(OC)c1ccc(NCc2cc(O)ccc2O)cc1	i	i	i	i	i	i
COc1ccc(C(=O)C(CN2CCOCC2)c2ccccc2)cc1F (stereo not drawn)	i	i	95	i	i	i
CC1=CC2=NC(=O)/C(=C\c3ccc(-c4cccc(Cl)c4)o3)C(=N)N2O1	i	i	57	i	i	i
O=C(CSc1nc2c(c(=O)n1-c1ccc(Br)cc1)SCC2)NCc1ccco1	i	i	i	92	i	i
COc1ccc(C(NC(C)=O)c2cc(Cl)c3cccnc3c2O)cc1OC (stereo not drawn)	i	i	i	89	i	i
